# Reference: PubChem BioAssay (Tox21)
# Records with an inconclusive call do not appear. Where a call stands in place of a potency, no number is given. The source made the active and inactive calls. Unless noted, the call rests on the fitted dose curve; in most records, active means well fitted curve in the direction sought with a large enough effect in the repeat runs; inconclusive means weak or mixed curves; inactive means no such curve, though single readings can be large; an effect the other way counts as inactive or inconclusive.
# Columns and labels:
# [1] = qHTS assay to identify small molecule antagonists of the estrogen related receptor (ERR) signaling pathway - cell viability counter screen (AID 1224818); further: potency means the concentration at half of the fitted maximal effect
# Outline: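 Viability of ERR cells, CellTiter-Fluor fluorescence; 17.5 h compound exposure at 37 C, DMSO vehicle; 30 min reagent incubation at 37 C/5% CO2.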
# [2] = qHTS assay to identify small molecule antagonists of the estrogen related receptor (ERR) signaling pathway (AID 1224819; further: nearly all actives have a fitted effect of over 50% in size; further: potency means the concentration at half of the fitted maximal effect)
# Outline: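 Seed ERR cells 2,000/well; rest 6 h at 37 C/5% CO2; pin compounds in DMSO; incubate 18 h at 37 C; add One-Glo; wait 30 min at room temperature; measure luminescence.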
# [3] = qHTS assay to identify small molecule agonists of the estrogen related receptor (ERR) signaling pathway (AID 1224820)
# Outline: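 Following a 6 h settling period, 2,000 ERR cells per well receive DMSO-dissolved compounds by pin tool and incubate 18 h at 37 C; agonist activity is scored from One-Glo luminescence read 30 min post-addition.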
# [4] = test system: estrogen-related receptor alpha (ERRalpha) with PGC-1alpha coactivator, human; test: qHTS assay to identify small molecule antagonists of the estrogen related receptor signaling pathway with the pleiotropic PPARgamma coactivator (PGC) (AID 1224821; calls by dose curve; further: nearly all actives have a fitted effect of over 50% in size; further: potency means the concentration at half of the fitted maximal effect)
# Outline: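 Screening used NTP's PGC/ERR cells, dosed via pin tool with compound in DMSO alongside positive and negative controls. After 18 h at 37 C, One-Glo reagent sat 30 min at room temperature before luminescence detection.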
# [5] = qHTS assay to identify small molecule agonists of the estrogen related receptor signaling pathway with the pleiotropic PPARgamma coactivator (PGC) (AID 1224823); further: potency means the concentration at half of the fitted maximal effect
# Outline: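 In this quantitative high-throughput screen, an 18 h, 37 C treatment of PGC/ERR cells with compounds in DMSO preceded a One-Glo luminescence read taken after 30 min at room temperature.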
# [6] = qHTS assay to identify small molecule antagonists of the estrogen related receptor signaling pathway with the pleiotropic PPARgamma coactivator (PGC) cell viability counter screen (AID 1224822; further: series mostly up to about 46 µM)
# Outline: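 17.5 h compound treatment of PGC/ERR cells at 37 C; readout CellTiter-Fluor fluorescence; run alongside the PGC/ERR antagonist screen to flag cytotoxic compounds.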
SMILES,Potency [1],Potency [2],Potency [3],Potency [4],Potency [5],Potency [6]
CC(N)(Cc1ccc(O)cc1)C(=O)O (stereo not drawn),inactive,inactive,inactive,inactive,inactive,
CS(=O)(=O)c1ccc(-n2nc(C(F)(F)F)cc2-c2ccc(F)cc2)cc1,inactive,inactive,inactive,inactive,inactive,
Brc1c(Br)c(Br)c2[nH]cnc2c1Br,inactive,19.6 µM (active),inactive,6.94 µM (active),inactive,
O=C1C(SCCO)=C(SCCO)C(=O)c2ccccc21,inactive,9.08 µM (active),inactive,18.8 µM (active),inactive,
N[C@H](CO)C(=O)O,inactive,inactive,inactive,inactive,inactive,inactive
Brc1ccc([C@H]2CN3CCSC3=N2)cc1,inactive,inactive,inactive,,inactive,inactive
O=c1onc2cnc3ccccc3n12,inactive,inactive,inactive,,inactive,inactive
O=C(O)C1=CC(=C(c2ccc(O)c(C(=O)O)c2)c2ccc(O)c(C(=O)O)c2)C=CC1=O,inactive,inactive,inactive,,inactive,inactive
NCCCCN=C(N)N,inactive,inactive,inactive,,inactive,inactive
N[C@@H](Cn1ccc(=O)c(O)c1)C(=O)O,inactive,inactive,inactive,,inactive,inactive
O=C(O)CCC(=O)N1CCCC1C(=O)O (stereo not drawn),inactive,inactive,inactive,,inactive,inactive
N[C@@H](Cc1ccc(F)cc1)C(=O)O,inactive,inactive,inactive,,inactive,inactive
C#CC(N)CCC(=O)O (stereo not drawn),inactive,inactive,inactive,,inactive,inactive
COc1cccc(C(=O)NCCN2CCN(c3ccc(Cl)cc3)CC2)c1,inactive,17.4 µM (active),inactive,,inactive,inactive
C#C[C@]1(O)CC[C@H]2[C@@H]3CCC4=Cc5oncc5CC4(C)[C@H]3CCC21C (stereo partly drawn),inactive,16.8 µM (active),inactive,,inactive,
C[C@H](O)C(=O)C1=Nc2c(nc(N)[nH]c2=O)NC1,inactive,inactive,inactive,,inactive,inactive
COc1cc(C(O)CO)ccc1OS(=O)(=O)O (stereo not drawn),inactive,inactive,inactive,,inactive,inactive
C#CCn1c(=O)c2c(ncn2C)n(C)c1=O,inactive,inactive,inactive,,inactive,inactive

SMILES,Potency [1],Potency [2],Potency [3],Potency [4],Potency [5],Potency [6]
COc1cc(SC)ccc1C(=O)N1CCC(Cc2ccccc2)CC1,inactive,20.3 µM (active),inactive,,inactive,inactive
Oc1ccc2ccccc2c1SSc1c(O)ccc2ccccc12,inactive,20.3 µM (active),inactive,,inactive,
CC(C)(NS(=O)(=O)c1ccc(Oc2ccc(F)cc2)cc1)C(=O)NO,inactive,2.46 µM (active),inactive,,inactive,inactive
NC[C@@H]1O[C@H](c2ccccc2)Cc2c1ccc(O)c2O,inactive,inactive,inactive,,inactive,inactive
N[C@@H](CCC(=O)N[C@H](CSN=O)C(=O)NCC(=O)O)C(=O)O,inactive,inactive,inactive,,inactive,inactive
CN1CCc2ccccc2Cc2[nH]c3ccccc3c2CC1,inactive,inactive,inactive,,inactive,inactive
CC1(C)CCC(NC(=O)[C@@H](N)CCC(=O)O)CC1,inactive,inactive,inactive,,inactive,inactive
COc1cc(OC)c(/C=C2/C(=O)Nc3ccccc32)c(OC)c1,11 µM (active),11 µM (active),inactive,,inactive,
Nc1nc(Cl)nc2c1ncn2[C@@H]1O[C@H](CO)C(O)[C@H]1O (stereo partly drawn),inactive,inactive,inactive,,1.23 µM (active),inactive
NCCCS(=O)(=O)O,inactive,inactive,inactive,,inactive,inactive
Cc1cc(N)c2ccccc2[n+]1CCCCCCCCCC[n+]1c(C)cc(N)c2ccccc21,inactive,0.722 µM (active),inactive,,inactive,inactive
CN(C)c1nc(N)c(C(=O)N=C(N)N)nc1Cl,inactive,inactive,inactive,,inactive,inactive
CCCCCC(O)CCCC(=O)O (stereo not drawn),inactive,inactive,inactive,,inactive,inactive
N=C(N)SCCN,inactive,inactive,inactive,,inactive,inactive
CCc1cncnc1N1CCN(Cc2nc3ccc(C(F)(F)F)cc3[nH]2)CC1,inactive,6.94 µM (active),inactive,,inactive,inactive
CO[C@H]1O[C@@H]2O[C@]3(C)CC[C@@H]4[C@@H](C)CC[C@H]([C@H]1C)[C@]24OO3,inactive,0.531 µM (active),inactive,,inactive,inactive
CC[C@H](NC(=O)c1c(C)c(-c2ccccc2)nc2ccccc12)c1ccccc1,inactive,22 µM (active),inactive,,inactive,inactive
NC(Cc1cccc(-c2ccccc2CP(=O)(O)O)c1)C(=O)O (stereo not drawn),inactive,inactive,inactive,,inactive,inactive
